We go through 61 compounds from PubChem BioAssay AID894 (National Center for Advancing Translational Sciences (NCATS), 2007).

SMILES strings stand for the structures. Among all 150,000 compounds or so, about 6,500 (4.3%) were called active. Not shown: some 12% with an inconclusive outcome. What follows is part of a selection rich in actives, with near analogues and random picks from the rest. A number with no mark means an inactive call. Calls follow the shape of the dose curve; as a rule, active = well fitted inhibition curve with a large enough effect (not every such curve was filed as active); inconclusive = small, poorly fitted or top-dose-only effect, or another doubt; inactive = no such curve, though single readings can be large or run the other way.
% is scaled to controls: 0 for no effect and ±100 for the full control effect; potency is read from the fitted curve at half-maximal effect.

In this experiment the target is 15-hydroxyprostaglandin dehydrogenase [NAD(+)] (Homo sapiens) (UniProt P15428). Briefly: qHTS Assay for Inhibitors of HPGD (15-Hydroxyprostaglandin Dehydrogenase). The settings on record: purified HPGD, NADH fluorescence kinetic, PGE2 substrate; activity change, negative = inhibition: active compounds read low. From the text: Human 15-Hydroxyprostaglandin dehydrogenase (HPGD) catalyzes the inactivation of prostaglandin E2, and plays a major role in cancer biology by antagonizing the oncogenic potential of cyclooxygenase type 2 (COX2). Assays are available, based on absorbance/fluorescence increase of NADH with the substrate 15-OH prostaglandin E2. References 1. Myung SJ, Rerko RM, Yan M, Platzer P, Guda K, Dotson A, Lawrence E, Dannenberg AJ, Lovgren AK, Luo G, Pretlow TP, Newman RA, Willis J, Dawson D, Markowitz SD. 15-Hydroxyprostaglandin dehydrogenase is an in vivo suppressor of colon tumorigenesis. […] 2. Yan M, Rerko RM, Platzer P, Dawson D, Willis J, Tong M, Lawrence E, Lutterbaugh J, Lu S, Willson JK, Luo G, Hensold J, Tai HH, Wilson K, Markowitz SD. 15-Hydroxyprostaglandin dehydrogenase, a COX-2 oncogene antagonist, is a TGF-beta-induced suppressor of human gastrointestinal cancers. Proc Natl Acad Sci U S A. 2004 Dec 14;101(50):17468-73. 3. Yang L, Amann JM, Kikuchi T, Porta R, Guix M, Gonzalez A, Park KH, Billheimer D, Arteaga CL, Tai HH, Dubois R, Carbone DP, Johnson DH. Inhibition of Epidermal Growth Factor Receptor Signaling Elevates 15-Hydroxyprostaglandin Dehydrogenase in Non-Small-Cell Lung Cancer. Cancer Res. 2007 Jun 15;67(12):5587-5593. Inhibition of HPGD activity was screened by utilizing prostaglandin as an electron donor and NAD+ as an electron acceptor/cofactor. An increase in the fluorescence intensity due to conversion of NAD+ to NADH was used to measure the enzyme activity. NIH Chemical Genomics Center [NCGC] Structural Genomics Consortium [SGC]
Sequence of 15-hydroxyprostaglandin dehydrogenase [NAD(+)] (Homo sapiens) (P15428 whole entry, looked up): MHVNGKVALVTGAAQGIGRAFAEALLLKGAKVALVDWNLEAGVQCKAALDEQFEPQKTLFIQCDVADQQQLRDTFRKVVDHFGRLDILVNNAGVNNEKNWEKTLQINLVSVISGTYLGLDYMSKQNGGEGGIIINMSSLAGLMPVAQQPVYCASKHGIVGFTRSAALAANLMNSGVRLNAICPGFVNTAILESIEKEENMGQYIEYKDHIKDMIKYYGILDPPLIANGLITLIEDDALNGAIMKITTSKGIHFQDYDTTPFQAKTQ
Buffer: 50 mM Tris-HCl, 0.01% Tween 20, pH 8. Enzyme Buffer: 50 mM Tris-HCl, 0.5 mM NAD+ and 0.01% Tween 20, pH 8. Reagents/Controls: Buffer in columns 3 and 4 as negative control (no enzyme). Substrate/cofactor solution: 1 mM NAD+ and 30 uM prostaglandin (Sigma, prostaglandin E2, # P5640) final concentrations dispensed throughout the plate. Enzyme: 20 nM HPGD final concentration in columns 1, 2, 5-48. Column 1 and 2 is neutral (100% activity). A titration of control inhibitor GW5074 (G6416 Sigma-Aldrich, St. Louis, MO) top concentration 10 mM in DMSO, then 1:2 dilution for a total of 16 concentrations in duplicate) was pin-transferred into column 2. Assay Steps: Three uL of enzyme were dispensed to 1536-well Greiner black solid bottom plates. Compounds and control inhibitor (23 nL) were transferred via Kalypsys PinTool. The plates were incubated for 15 min at room temperature, and then 1 uL of substrate/cofactor solution was added to start the reaction. The plates were immediately transferred to and read 5 times every 30 seconds on ViewLux High-throughput CCD imager (Perkin-Elmer) using 360 nm excitation and 450 nm emission fluorescence protocol. The fluorescence intensity difference between the last and the first time points was used to compute reaction progress.
In general terms: qHTS replaces the single test concentration by a dilution series.
In the case of `CC(Cc1cccs1)NC(=O)c1cccc(Cl)c1` (stereo unspecified), the Potency is 7.94 µM (active).
Turning to `Cc1cc(C(=O)OCC(=O)Nc2nnc(C(C)C)s2)c2ccccc2n1`, the activity change, negative = inhibition was -10.9%.
`CCc1nnc(NC(=O)C2CC(=O)N(c3ccc4c(c3)OCCO4)C2)s1` (stereo unspecified): the activity change, negative = inhibition was -28.3%.
Regarding `Cn1nnc(NC(=O)CSc2ncn[nH]2)n1`, the activity change, negative = inhibition is -3.42%.
Consider `CC(OC(=O)c1ccccc1N1C(=O)C2C3CCC(C3)C2C1=O)C(=O)c1ccccc1` (stereo unspecified), for which the activity change, negative = inhibition was -11.4%.
Turning to `CCSc1ccccc1C(=O)NCc1ccc(OC)cc1`, the Potency is 2.51 µM (active).
`CCCc1cc(-c2n[nH]c(=S)n2CC)c2ccccc2n1`: the activity change, negative = inhibition was -28.5%.
As for `Fc1cc(F)c2nc(N3CCOCC3)sc2c1`, the activity change, negative = inhibition was -12.5%.
`Brc1cccc(-c2nnc3n2CCC3)c1`: the activity change, negative = inhibition is -11.6%.
Regarding `CN(C)c1ccc(/C=N/N(Cc2ccccc2)c2ccccc2)cc1`, the activity change, negative = inhibition was -11.9%.
Consider `COC(=O)C1=NNC2(c3ccc(C)cc3)C(=O)N(c3cccc(C)c3C)C(=O)C12` (stereo unspecified), for which the activity change, negative = inhibition was -7.55%.
Take `N#C/C(=C(\O)CCl)c1nnc2n1CCCCC2`: the activity change, negative = inhibition is 1.76%.
Take `CCCn1c(C(O)c2ccc(OCC)cc2)nc2ccccc21` (stereo unspecified): the activity change, negative = inhibition was -9.25%.
On the same count and under the same terms, for `CS(=O)(=O)Nc1cccc(C2=NN(S(=O)(=O)c3ccccc3)C(c3cccs3)C2)c1` (stereo unspecified) the value was -7.08%; for `CC(=O)NS(=O)(=O)c1ccc(NC(=O)C2C3C=CC(C3)C2C(=O)O)cc1` (stereo unspecified), -3.59%.
Same read-out and setting: to `Cc1ccccc1Nc1nc(N)nc(CSc2ccccc2)n1` belongs -2.99%; to `C/C(=N/NS(=O)(=O)c1ccccc1)c1ccc(NC(=O)C(F)(F)F)cc1`, -4.99%.
Regarding `CC1CCN(C(=O)c2ccc(CSc3ccc(Cl)cc3)cc2)CC1`, the Potency was 0.891 µM (active).
Take `COCCNc1cc(NCCOC)c([N+](=O)[O-])cc1[N+](=O)[O-]`: the activity change, negative = inhibition was -9.02%.
For the compound `O=[N+]([O-])c1cc(S(=O)(=O)N2CCCC2)ccc1NN=C1CCCC1`, the activity change, negative = inhibition was -4.68%.
The same measure, in the same setting: to `O=c1[nH]nc(CSCc2ccccc2Cl)[nH]1` belongs -4.38%.
Regarding `CCCc1noc2c1/C(=N\O)CCC2`, the activity change, negative = inhibition was -17.1%.
In the case of `CC(C)c1ccc(N2CCN(C(=O)c3ccccc3NC(=O)/C=C(\C(=O)O)c3ccccc3)CC2)cc1`, the Potency was 35.5 µM (active).
As to `Cc1cc(C)cc(C(=O)N2CCN=C2SCc2ccc([N+](=O)[O-])cc2)c1`, the activity change, negative = inhibition is -11.7%.
For `Cc1ccc(SCC(=O)Nc2ccc3c(c2)OCCO3)cc1`, the activity change, negative = inhibition was -4%.
Take `Cc1cccc(-c2nc3ccccc3c(=O)n2NC(=O)Cc2ccc(Cl)cc2)c1`: the activity change, negative = inhibition is -9.37%.
In the case of `O=C(O)c1cccc(S(=O)(=O)Nc2ccc(O)cc2Sc2nc3ccccc3s2)c1`, the Potency is 10 µM (active).
For the compound `Cc1cccn2c(=O)c(/C=C(\C#N)S(=O)(=O)c3ccc(Cl)cc3)c(N3CCC(C(N)=O)CC3)nc12`, the Potency was 15.8 µM (active).
Turning to `O=C(c1ccc2c(c1)OCO2)N1CCNc2ccccc2C1`, the Potency was 25.1 µM (active).
Regarding `Cc1ccccc1OCC(=O)Nc1nc(C)c(C(=O)N(C)C)s1`, the activity change, negative = inhibition is -1.51%.
Turning to `O=C(Nn1c(SCc2ccc([N+](=O)[O-])cc2)nc2ccccc2c1=O)c1ccc(F)cc1`, the activity change, negative = inhibition was -26.2%.
Consider `CCOC(=O)c1c(NC(=O)C2CCN(S(=O)(=O)c3ccc(Cl)cc3)CC2)sc2c1CCCC2`, for which the activity change, negative = inhibition is -27.2%.
Take `COc1ccc(N(C(=O)c2ccc(C)cc2)S(=O)(=O)c2cccs2)cc1`: the activity change, negative = inhibition was -10%.
`CCOc1ccc2nc(C(=O)N3CCCC(C)C3)sc2c1` (stereo unspecified): the Potency was 7.94 µM (active).
In the case of `COc1ccc(N2C(=O)CC(SC(C)C)C2=O)cc1` (stereo unspecified), the activity change, negative = inhibition was -4.33%.
Regarding `Cc1cc(C)n(CC(O)CN(c2ccccc2)S(=O)(=O)c2ccc3ccccc3c2)n1` (stereo unspecified), the activity change, negative = inhibition is -6.52%.
On the same count and under the same terms, for `N=c1n(CCc2ccccc2)c2ccccc2n1Cc1ccccc1F` the value was -8.4%.
On the same count and under the same terms, for `CC(C)CNC(=S)Nc1ccc(F)cc1` the value was -4.13%.
In the case of `Cc1[nH]c2ccccc2c1/C=N\NC(=O)Cn1nnc(-c2ccccc2)n1`, the activity change, negative = inhibition is -7.96%.
Still for that read-out and setting: to `O=C(CCN1C(=O)c2ccccc2C1=O)C1=NN[C@@H]2C(=O)N(c3ccc(F)cc3)C(=O)[C@H]12` belongs -16.3%; to `Cc1cccc(C(=O)NC(=S)N2CCN(c3ccc([N+](=O)[O-])cc3)CC2)c1`, -19.1%.
On to `Cc1nn(Cc2ccc(F)cc2)c(C)c1NC(=O)c1cccnc1Cl`, for which the activity change, negative = inhibition is -10.3%.
`Cc1[nH]n(-c2cccc(Cl)c2)c(=O)c1/C=N/n1c(C)nc2ccccc2c1=O`: the activity change, negative = inhibition is -20.7%.
As to `COc1ccc(-c2[nH]ncc2/C=N/NC(=O)c2cc(Br)ccc2O)c(OC)c1`, the activity change, negative = inhibition is -16.3%.
Still for that read-out and setting: for `COc1ccc(N2C(=O)C(CC(=O)Nc3ccc(F)cc3)N(CCc3cccs3)C2=O)cc1` (stereo unspecified) the value was -5.46%.
In the case of `O=c1cc(O)nc(SCc2ccccc2Cl)[nH]1`, the activity change, negative = inhibition was -21.6%.
Turning to `COC(=O)c1ccc(NCC(=O)c2ccccc2)cc1`, the Potency is 17.8 µM (active).
On to `Cc1cc([N+](=O)[O-])ccc1NC1CCCC1`, for which the activity change, negative = inhibition is -16.1%.
On to `Cc1nn(-c2ccccc2)c(C)c1NC(=O)CCl`, for which the activity change, negative = inhibition is -8.71%.
As to `Cc1cc(Br)ccc1SCC(=O)OCC(=O)NCc1ccc2c(c1)OCO2`, the Potency was 25.1 µM (active).
On to `O=C(COC(=O)c1c2c(nc3ccccc13)/C(=C\c1cccs1)CCC2)Nc1ccccc1Cl`, for which the activity change, negative = inhibition was -25.4%.
For `COc1ccccc1-n1cnc2cc(NS(=O)(=O)c3ccccc3)ccc21`, the Potency was 14.1 µM (active).
For the compound `Cc1ccc(Cn2ccc(NC(=O)c3cc(C(C)C)on3)n2)cc1`, the activity change, negative = inhibition is -19.4%.
On to `CCOC(=O)c1cnc(SCC(=O)Nc2cccc(OC)c2)nc1N`, for which the activity change, negative = inhibition is -14.8%.
In the case of `COc1cc(NC(=O)c2cc([N+](=O)[O-])ccc2Br)ccc1NC(=O)c1ccco1`, the activity change, negative = inhibition was -20.2%.
Take `O=C(/C=C/c1ccccc1[N+](=O)[O-])NCC1CCCO1` (stereo unspecified): the Potency is 4.47 µM (active).
Regarding `Cc1ccc(C2=NN(C(=O)CSc3nc(N)cc(N)n3)C(c3ccco3)C2)cc1` (stereo unspecified), the activity change, negative = inhibition is -20.9%.
In the case of `O=C(OC1CCOC1=O)c1cccc(S(=O)(=O)Nc2ccc(F)cc2)c1` (stereo unspecified), the activity change, negative = inhibition was -0.633%.
The same measure, in the same setting: to `O=C(CCOc1ccccc1)NCc1ccccc1` belongs -13.4%.
As to `CC(C)Cc1cc(C(=O)Nc2cc(Br)ccc2O)no1`, the Potency was 25.1 µM (active).
Consider `CCOC(=O)c1c(NC(=O)CSc2nnc(CN3CCOCC3)n2C)sc2c1CCCC2`, for which the activity change, negative = inhibition was -2.63%.
